Most compounds without a hit are left out; they make up all but 4.7% or so of the library.
D1 agonist: Allosteric Agonists of the Human D1 Dopamine Receptor: qHTS; D(1A) dopamine receptor (Homo sapiens), P21728; HEK293 T-REx D1 cells, calcium flux, agonist mode; activation, % at 2 µM; 360,000 tested, 1% active; AID 504660, 2011
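Tetracycline-induced HEK293 TREx D1 cells, force-coupled to calcium signalling, were dye-loaded with a no-wash calcium kit. Compound was pin-added after a 10 s baseline. Fluorescence was read kinetically at 1 cycle/s for 180 s, with calcium rises flagged as agonism.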
TRHR agonist: qHTS for Small Molecule Agonists and Allosteric Enhancers of Human TRH Receptor: Primary Screen for Agonists | 360,000 tested, 0.18% active | Thyrotropin-releasing hormone receptor (Homo sapiens), P34981 | TRHR cells, calcium flux fluo-8, FDSS agonist mode | activation, % at 2 µM
Target sequence (P34981 whole entry, looked up): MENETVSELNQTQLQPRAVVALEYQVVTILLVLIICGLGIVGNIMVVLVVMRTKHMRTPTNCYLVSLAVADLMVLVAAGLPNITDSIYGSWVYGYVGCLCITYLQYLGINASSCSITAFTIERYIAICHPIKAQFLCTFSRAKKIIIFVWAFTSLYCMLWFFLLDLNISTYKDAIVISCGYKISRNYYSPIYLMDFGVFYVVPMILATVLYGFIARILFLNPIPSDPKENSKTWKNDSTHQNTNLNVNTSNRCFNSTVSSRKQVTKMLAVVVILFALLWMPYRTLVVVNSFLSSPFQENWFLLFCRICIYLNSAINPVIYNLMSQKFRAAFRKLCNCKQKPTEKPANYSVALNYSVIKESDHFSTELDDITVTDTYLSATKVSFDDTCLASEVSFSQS
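In this calcium-flux screen, cells bearing human TRHR are dye-loaded with fluo-8, baselined for 10 cycles, then exposed to library compounds; positive kinetic calcium responses during the agonist phase mark hits, with TRH as control.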
TRHR enhancer: qHTS for Small Molecule Agonists and Allosteric Enhancers of Human TRH Receptor: Primary Screen for Enhancers; Thyrotropin-releasing hormone receptor (Homo sapiens), P34981; TRHR cells, fluo-8 calcium fluorescence, EC20 TRH enhancement; enhancement, % at 2 µM; 360,000 tested, 0.66% active; AID 493056, 2011; in the data active = enhancement above about 30%
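TRHR-expressing cells loaded with fluo-8 calcium dye were read kinetically (ex 480/em 530) during compound addition, then stimulated with an EC20 of TRH (10 nM final). Enhancement of the Gq-mediated intracellular calcium response was scored.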
D1 potentiator: Potentiators of Human D1 Dopamine Receptor: qHTS; D(1A) dopamine receptor (Homo sapiens), P21728; HEK293 TREx D1 cells, calcium flux, dopamine EC20 potentiation; potentiation, % at 10 µM; 360,000 tested, 0.036% active; in the data active = potentiation above about 30%
D1 antagonist: Antagonist of Human D 1 Dopamine Receptor: qHTS; D(1A) dopamine receptor (Homo sapiens), P21728; HEK293 TREx D1 cells, calcium flux, dopamine EC80; stronger effect = lower value; activity change, negative = inhibition, % at 10 µM; 360,000 tested, 3.2% active; AID 504652, 2011; in the data active = activity change below about -30%
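Cells carrying a force-coupled, tetracycline-inducible human D1 receptor report calcium flux. Each well gets a 10 s baseline, compound with 180 s monitoring, then an EC80 dopamine stimulus with a second 180 s kinetic read.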
Hits are given with their value; . = inactive; / = no result shown. Cut-off read from the data, not from the text of the source, unless noted: active = activation above about 30%; inactive = the rest.

SMILES | D1 agonist | TRHR agonist | TRHR enhancer | D1 potentiator | D1 antagonist
COc1ccc(OC)c(CNC(=O)c2ccc(Sc3ccc(C)cc3)c(N)c2)c1 | . | . | . | . | .
CCC(=O)N1CCc2cc(S(=O)(=O)NC(CC(C)C)C(=O)Nc3ccc(CC)cc3)ccc21 (stereo unspecified) | . | . | . | . | .
Cc1cccc(N2CCN(C(=O)c3cccc(N4CCCC4=O)c3)C(C)C2)c1 (stereo unspecified) | . | . | . | . | .
O=C(Nc1ccccc1C(=O)N/N=C/c1ccncc1)c1ccccc1 | . | . | . | . | -32
Cn1c(=O)oc2cc(S(=O)(=O)N3CCCC(C(=O)Nc4ccc(Br)cc4F)C3)ccc21 (stereo unspecified) | . | . | . | . | .
O=C(O)CC1SC(=Nc2ccccc2)N(c2ccccc2)C1=O (stereo unspecified) | . | . | . | . | -30.8
COc1ccc([N+](=O)[O-])cc1C(=O)C(=O)c1ccccc1 | . | . | 33 | . | .
Cc1ccc(C(=O)N[C@@H](C)CN2C3=NC[C@H](C)N3C[C@H]2Cc2ccc(O)cc2)cc1Br | . | . | . | . | -65
O=C1c2ccccc2-c2cccc(NS(=O)(=O)c3ccc(C(F)(F)F)cc3)c21 | 55 | . | . | . | .
COc1cccc(-c2ccc(NC(=O)C3CCCN(Cc4cnn(C)c4)C3)cc2)c1 (stereo unspecified) | 32 | . | . | . | .
Cc1cc(=O)[nH]c(N/N=C/c2ccc(OC(=O)c3cccnc3)cc2)n1 | . | . | . | . | .
COc1ccccc1-c1c(C)nn2c(-c3ccccc3)cc(C)nc12 | . | . | . | . | .
COc1ccc(CN(C)C(=O)c2ccc(Cl)c(S(=O)(=O)NCc3cccnc3)c2)cc1F | . | . | . | . | -47
COc1ccc(CCNC(=S)N2CCC(C(=O)c3ccc(F)cc3)CC2)cc1OC | . | . | . | . | -43.9
CCOC(=O)C1CCN(C(=O)c2cc3cc(Br)ccc3oc2=O)CC1 | . | . | . | . | .
CCOC(=O)CN1C(=O)C(Sc2n[nH]c(-c3ccc(C)cc3)n2)CCc2ccccc21 (stereo unspecified) | . | . | . | . | -66
N#CCCN(C(=O)COC(=O)Cc1c[nH]c2ccccc12)c1ccccc1 | . | . | . | . | .
COc1ccccc1-c1noc(-c2ccc(N3CCC(C)CC3)c([N+](=O)[O-])c2)n1 | . | . | . | . | .
Cc1c(Cl)ccc2sc(N3CCN(C(=O)CCS(=O)(=O)c4ccc(F)cc4)CC3)nc12 | . | . | . | . | /
COC(=O)CN1C(=O)C(C)=C(c2ccc(C)cc2)S1(=O)=O | . | . | . | . | -36
O=C(NCCNC1CCC(c2ccccc2)CC1)c1ccc(F)cc1 (stereo unspecified) | 51.9 | . | . | . | -36.9
Cc1cc(OCCCn2c(CCNC(=O)C3CCCCC3)nc3ccccc32)ccc1Cl | 44.3 | . | . | . | .
COc1cc(O)c(C(CCN2CCN(c3ccccc3)CC2)c2ccc(N(C)C)cc2)c(OC)c1 (stereo unspecified) | . | . | . | . | -80.1
Cc1ccc(C(C(=O)NC2CCCCC2)N(Cc2cccnc2)C(=O)c2csnn2)cc1 (stereo unspecified) | . | . | . | . | .
COc1ccc(CCNC(=O)CCc2c(C)nc3cc(-c4cccc(F)c4)nn3c2C)cc1OC | . | . | . | . | -34
SMILES | D1 agonist | TRHR agonist | TRHR enhancer | D1 potentiator | D1 antagonist
Cc1ccc(SCC(=O)OCC(=O)NC2CCCCCC2)cc1 | . | . | . | . | .
O=C(Nc1cccnc1)c1cc2nc(C3CC3)cc(C(F)(F)F)n2n1 | . | . | . | . | -31
CCN(CC)CCNC(=O)c1ccc(NC(=O)c2ccc(COc3ccccc3)cc2)cc1 | . | . | . | . | .
N#C/C(=N\Nc1ccc(Cl)cc1)C(N)=S | 30.3 | . | . | . | .
O=C(CSc1ncc2c(n1)-c1cc(Cl)ccc1N(Cc1ccccc1)S2(=O)=O)NCCc1ccccc1 | . | . | . | . | .
Brc1ccccc1-n1ncc2c1ncn1nc(Cc3ccccc3)nc21 | . | . | . | . | -63
Cc1ccc(S(=O)(=O)c2nc(-c3ccccc3Cl)oc2NCCCN2CCOCC2)cc1 | . | . | 35 | . | .
CC(C)(C)c1ccc(OCC(=O)N2CCCCCC2)c(Br)c1 | . | . | . | . | -35
Cc1ccc(-n2nnc(-c3nsc(NC(=O)c4ccc(C)c(C)c4)n3)c2C)cc1 | . | . | . | . | .
O=C(COC(=O)CN1C(=O)C2CCCCC2C1=O)Nc1c(Cl)cccc1Cl (stereo unspecified) | . | . | . | . | .
CC(C(=O)Nc1ccc2c(c1)OCO2)c1ccc([N+](=O)[O-])cc1 (stereo unspecified) | 112 | . | . | . | .
CCOC(=O)N1CCN(c2c(N3CCN(c4ccccc4OC)CC3)c(=O)c2=O)CC1 | . | . | . | . | -33
FC(F)(F)c1cccc(Cn2nnnc2-c2ccc(Cl)cc2)c1 | . | . | . | . | -39
CC(=O)N1CCC2(CC1)OC(=O)C(C)=C2C(=O)NCc1ccccc1Cl | . | . | . | . | .
Cc1cccc(NCc2cccc3ccccc23)n1 | . | . | . | . | -90.7
Cc1ccc(S(=O)(=O)N(CC(=O)N/N=C/c2cccc(C)c2)c2cccc3cccnc23)cc1 | . | . | . | . | -30.2
CCOC(=O)c1c(CSc2ccccc2)n(C)c2cc(Br)c(OC)c(O)c12 | . | . | . | . | .
CC(C)C1C(=O)CC(c2ccccc2)NC1c1ccccc1 (stereo unspecified) | . | . | . | . | .
COCCNC(=O)c1nn(-c2ccc(C)cc2)c(=O)c2c1c1ccccc1n2C | . | . | . | . | .
S=C(NCc1ccccc1)NCc1ccc(Cl)cc1 | . | . | . | . | .
O=C(Nc1ccc(F)c(Cl)c1)N1CCC(CN2CCc3ccccc3C2)CC1 | . | . | . | . | .
COc1ccccc1C(=O)Nc1cc2c(cc1N1CCOCC1)n(C)c(=O)n2C | . | . | . | . | .
CC(=O)c1ccc(NC(=S)N(CCCN(C)C)Cc2ccccc2)cc1 | . | . | . | . | .
Cn1cc(CN(C(=O)Nc2ccccc2)C2CCCCC2)c2ccccc21 | . | . | . | . | .
CC(C)NS(=O)(=O)c1ccc(OCC(=O)Nc2cccc(F)c2)cc1 | . | . | 32 | . | .
Cc1cc(C)cc(C(=O)N(NC(=O)Nc2ccc(Cl)cc2)C(C)(C)C)c1 | . | . | . | . | -30
COc1nc(N(C)S(=O)(=O)c2ccc(C)cc2)nc(C)c1Br | . | . | . | . | .
